Results from PubChem BioAssay (EPA / NIEHS).
Calls of active or inactive are those of the source. How the source made its calls: active means hit-call score of the fitted dose curve at least 0.9, where 1 is the maximum; inactive means score below 0.9.

Assay: CCTE_Simmons_MITO_max_resp_rate: CCTE's HepG2 Seahorse XF Respirometric Screening Assay at Maximal Respiratory State [uncoupled], Simmons Lab (AID 2284002)
Settings: actives raise or lower the signal
Description: CCTE_Simmons_MITO is cell-based, respirometric assay using HepG2 cells and a Seahorse XF Analyzer to measure oxygen consumption rates over four temporal phases spanning a total of 72 minutes: pre-injection (pre-treatment), basal (following test compound injection), maximal (following FCCP uncoupler injection), and inhibited (following rotenone/antimycin A injection)CCTE_Simmons_MITO_max_resp_rate is one of 4 assay components calculated from the CCTE_Simmons_MITO assay. It is designed to make measurements of maximal respiration using a form of respirometric reporter, as detected with […] signals by Seahorse XF96 technology. Data from the assay component CCTE_Simmons_MITO_max_resp_rate was analyzed at the endpoint, CCTE_Simmons_MITO_max_resp_rate_OCR, with bidirectional fitting relative to DMSO as the negative control and baseline of activity. Using a type of respirometric reporter, measures of maximal respiration for gain or loss-of-signal activity can be used to understand cellular oxygen consumption as it relates to cellular respiration. To generalize the intended target to other relatable targets, this assay endpoint is annotated to the mitochondria intended target family, where the subfamily is respiration.
Test chemicals were administered as a titrated series of 7 concentrations from 125 nM up to 100 uM [final] prior to kinetic endpoint detection at 6 minute intervals [3 min mix followed by 3 minutes measure] for 72 minutes. Three biological replicates of technical singles were run for every chemical concentration tested. Dimethylsulfoxide [DMSO] was used as the vehicle control. The electron transport chain inhibitor fenpyroximate was used as the positive control for decreased basal respiration and was administered as a titrated series of 6 concentrations from 250 nM up to 2.75 uM [final] with technical triplicates for the top concentration only. The uncoupler 2,4-dintirophenol was used as the positive control for increased basal respiration and was administered as a titrated series of 6 concentrations from 938 nM up to 40 uM [final] with technical triplicates for the top concentration only. A Seahorse XF Analzyer is required to measure the response.
In the case of `CC(C)(C)c1csc(-c2cc3cc(OCc4ccccc4CC(=O)O)ccc3o2)n1`, the AC50 was 4.72 µM (active).
With `O=C1CCC(C2CCCCC2)CC1` the outcome was “inactive”.
For `Cc1c2ccccc2c(C)c2c1ccc1ccccc12`, the AC50 was 26.1 µM (active).
For `CCCCCCCCCC(=O)O`, the outcome was “inactive”.
For `C[C@]12CC[C@@H]3c4ccc(O)cc4CC[C@H]3[C@@H]1CC[C@H]2O`, the outcome was “inactive”.
For `CC/C(=C(/CC)c1ccc(O)cc1)c1ccc(O)cc1`, the AC50 was 11.3 µM (active).
In the case of `CC1(C)NC(=O)N(c2ccc([N+](=O)[O-])c(C(F)(F)F)c2)C1=O`, the AC50 was 33.8 µM (active).
In the case of `Cc1cc(F)ccc1-c1cc(N2CC[C@@H](O)[C@H]2CO)ncc1N(C)C(=O)C(C)(C)c1cc(C(F)(F)F)cc(C(F)(F)F)c1`, the AC50 was 36.7 µM (active).
With `CN(C)c1ccc(C(=C2C=CC(=[N+](C)C)C=C2)c2ccc(N(C)C)cc2)cc1` the AC50 was 41.6 µM (active).
With `CCCCCCCCCCCO` the outcome was “inactive”.
For `CC(=O)N1CCN(c2ccc(OC[C@H]3CO[C@](Cn4ccnc4)(c4ccc(Cl)cc4Cl)O3)cc2)CC1`, the AC50 was 12.7 µM (active).
With `CC(C)(c1cc(Br)c(O)c(Br)c1)c1cc(Br)c(O)c(Br)c1` the AC50 was 6.61 µM (active).
With `NCc1cccc(C2CCN(C(=O)c3ccc(C#Cc4ccccc4F)o3)CC2)c1` the AC50 was 61.4 µM (active).
In the case of `OC12N=C(c3ccccc3)SC1Cc1cc(Cl)ccc12` (stereo not given), the outcome was “inactive”.
For `NC(=O)c1nc(-c2cccc(-c3cc(F)ccc3OCC(F)(F)C(F)(F)F)c2)n[nH]1`, the AC50 was 6.36 µM (active).
In the case of `Cc1cc2c(cc1C(F)(F)F)N(C(=O)Nc1ccc(Oc3cccnc3C)nc1)CC2`, the AC50 was 10.9 µM (active).
For `CN1C(=O)N(c2ccccc2Br)Cc2cnc(Nc3ccc4c(c3)OCC(CO)O4)nc21` (stereo not given), the AC50 was 50 µM (active).
With `O=C1c2ccccc2C(=O)N1CCc1noc(-c2ccc(CN3CCCCCC3)s2)n1` the AC50 was 39.8 µM (active).
For `O=C(O)Cc1cc(I)c(Oc2ccc(O)c(I)c2)c(I)c1`, the AC50 was 50 µM (active).
For `CCCCCCCCCCCC[N+](C)(C)C`, the AC50 was 37.8 µM (active).
With `CCN(Cc1cccnc1)C(=O)c1cccc(Cl)c1[C@]1(C)C(=O)N(Cc2ccc(OC)cc2OC)c2ccc(Cl)cc21` the AC50 was 2.17 µM (active).
With `CCCCCCCCOC(=O)c1cc(O)c(O)c(O)c1` the AC50 was 11.5 µM (active).
In the case of `CC(C)(O)c1ccc(CNC(=O)c2cccnc2Oc2ccc3nonc3c2)cc1`, the outcome was “inactive”.
With `CN(C)C(=O)C1(N2CCCCC2)CCN(CC[C@@]2(c3ccc(Cl)c(Cl)c3)CN(C(=O)c3ccccc3)CCO2)CC1` the outcome was “inactive”.
In the case of `CCCCOC(=O)c1ccc(O)cc1`, the AC50 was 50 µM (active).
